Measured values reported in PubChem BioAssay (EPA / NIEHS).
Calls of active or inactive are those of the source. The calls were made as follows: active = hit-call score of the fitted dose curve at least 0.9, where 1 is the maximum; inactive = score below 0.9.

Columns and labels:
[1] = read-out: Tissue Factor, F3 (gene 2152); assay: BSK_CASM3C_TissueFactor: BioMAP Diversity Plus: CASM3C Assay for Tissue Factor Biomarker Activity (AID 2283052); conditions: primary human coronary artery smooth muscle cells; actives raise or lower the signal;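 also: cell surface tissue factor protein level read by ELISA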
[2] = read-out: Interferon-gamma inducible Protein 10 (IP10), CXCL10 (gene 3627); assay: BSK_hDFCGF_IP10: BioMAP Diversity Plus: hDFCGF Assay for Interferon-gamma inducible Protein 10 (IP10) Biomarker Activity (AID 2283053); conditions: primary human foreskin fibroblasts; actives raise or lower the signal
Summary of the method: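 ELISA quantification of IP-10 after a 24 h chemical exposure of human dermal foreskin fibroblast primary cultures. Both increases and decreases versus DMSO fitted.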

[3] = read-out: Urokinase-type plasminogen activator receptor (uPAR), PLAUR (gene 5329); assay: BSK_CASM3C_uPAR: BioMAP Diversity Plus: CASM3C Assay for Urokinase-type plasminogen activator receptor (uPAR) Biomarker Activity (AID 2283054); conditions: primary human coronary artery smooth muscle cells; actives raise or lower the signal;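 also: cell-surface uPAR protein level quantified by ELISA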
[4] = read-out: Vascular cell adhesion molecule 1 (VCAM1), VCAM1 (gene 7412); assay: BSK_CASM3C_VCAM1: BioMAP Diversity Plus: CASM3C Assay for Vascular cell adhesion molecule 1 (VCAM1) Biomarker Activity (AID 2283055); conditions: primary human coronary artery smooth muscle cells; actives raise or lower the signal;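 also: VCAM-1 protein level quantified by ELISA on the cells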
[5] = read-out: Collagen III, COL3A1 (gene 1281); assay: BSK_hDFCGF_CollagenIII: BioMAP Diversity Plus: hDFCGF Assay for Collagen III Biomarker Activity (AID 2283056); conditions: primary human foreskin fibroblasts; actives raise or lower the signal
Summary of the method: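 Human foreskin fibroblast primary cultures sampled 24 h after dosing; Collagen III quantified by ELISA. Signal fitted bidirectionally against DMSO baseline.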

[6] = read-out: Epidermal growth factor receptor (EGFR), EGFR (gene 1956); assay: BSK_hDFCGF_EGFR: BioMAP Diversity Plus: hDFCGF Assay for Epidermal growth factor receptor (EGFR) Biomarker Activity (AID 2283057); conditions: primary human foreskin fibroblasts; actives raise or lower the signal
Summary of the method: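 EGFR levels by ELISA in human dermal fibroblast cultures, 24 h post-treatment, fitted bidirectionally versus DMSO. Parallel wells stained with sulforhodamine B to detect overt cytotoxicity.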

[7] = read-out: Interleukin-8 (IL8), CXCL8 (gene 3576); assay: BSK_hDFCGF_IL8: BioMAP Diversity Plus: hDFCGF Assay for Interleukin-8 (IL8) Biomarker Activity (AID 2283058); conditions: primary human foreskin fibroblasts; actives raise or lower the signal
Summary of the method: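 Primary human foreskin fibroblasts (hDFCGF system) dosed with chemical; IL-8 measured by ELISA 24 hours later. Bidirectional curve fitting relative to DMSO baseline; cytotoxicity tracked in parallel cultures by SRB total protein staining.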

[8] = BSK_hDFCGF_Proliferation: Cell Proliferation Assessment in the BioMAP Diversity Plus: hDFCGF Assay (AID 2283059); conditions: primary human foreskin fibroblasts;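 also: curves fitted for both rise and fall of signal versus DMSO baseline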
Summary of the method: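 Steps: dose primary human dermal fibroblasts (foreskin); […] fix in 10% TCA; stain with 0.1% SRB; read 560 nm; fit gain or loss of signal against DMSO.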

[9] = read-out: Macrophage colony-stimulating factor (MCSF), CSF1 (gene 1435); assay: BSK_hDFCGF_MCSF: BioMAP Diversity Plus: hDFCGF Assay for Macrophage colony-stimulating factor (MCSF) Biomarker Activity (AID 2283060); conditions: primary human foreskin fibroblasts; actives raise or lower the signal
Summary of the method: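 Human foreskin fibroblast primary cultures; M-CSF measured by ELISA 24 hours after chemical dosing. Bidirectional fitting relative to DMSO, with overt cytotoxicity tracked by parallel SRB total-protein staining (0.1% SRB, 10% TCA fixation, 560 nm).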

[10] = BSK_hDFCGF_SRB: Viability Assessment in the BioMAP Diversity Plus: hDFCGF Assay (AID 2283061); conditions: primary human foreskin fibroblasts;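 also: cells exposed to compound for 24 h before the read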
Summary of the method: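 Human foreskin fibroblasts in 96-well plates were treated 24 h. Total protein was measured by 0.1% SRB staining after 10% TCA fixation, read at 560 nm. Data were fitted bidirectionally against DMSO.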

[11] = read-out: TIMP metallopeptidase inhibitor 1 (TIMP1), TIMP1 (gene 7076); assay: BSK_hDFCGF_TIMP1: BioMAP Diversity Plus: hDFCGF Assay for TIMP metallopeptidase inhibitor 1 (TIMP1) Biomarker Activity (AID 2283062); conditions: primary human foreskin fibroblasts; actives raise or lower the signal
Summary of the method: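 Human foreskin fibroblast primary cultures dosed for 24 h; secreted/surface TIMP-1 quantified by ELISA. Bidirectional curve fitting against DMSO baseline; cytotoxicity tracked in parallel cultures by SRB total-protein staining.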

[12] = read-out: Monokine induced gamma interferon (MIG), CXCL9 (gene 4283); assay: BSK_hDFCGF_MIG: BioMAP Diversity Plus: hDFCGF Assay for Monokine induced gamma interferon (MIG) Biomarker Activity (AID 2283063); conditions: primary human foreskin fibroblasts; actives raise or lower the signal
Summary of the method: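 MIG/CXCL9 measured by ELISA 24 h after dosing primary human skin fibroblasts. Activity fitted in both directions against DMSO controls. Cytotoxicity was checked in parallel cultures by SRB staining read at 560 nm.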

[13] = read-out: Matrix Metallopeptidase 1 (MMP1), MMP1 (gene 4312); assay: BSK_hDFCGF_MMP1: BioMAP Diversity Plus: hDFCGF Assay for Matrix Metallopeptidase 1 (MMP1) Biomarker Activity (AID 2283064); conditions: primary human foreskin fibroblasts; actives raise or lower the signal
Summary of the method: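 Human foreskin fibroblasts exposed to chemical for 24 h; MMP1 detected by ELISA, with DMSO as baseline for bidirectional fitting.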

[14] = read-out: Vascular cell adhesion molecule 1 (VCAM1), VCAM1 (gene 7412); assay: BSK_hDFCGF_VCAM1: BioMAP Diversity Plus: hDFCGF Assay for Vascular cell adhesion molecule 1 (VCAM1) Biomarker Activity (AID 2283065); conditions: primary human foreskin fibroblasts; actives raise or lower the signal;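 as to AC50: VCAM-1 protein level quantified by ELISA after 24 h chemical exposure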
Summary of the method: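 Human foreskin fibroblast primary cells dosed with chemical, VCAM-1 measured by ELISA at 24 h. Bidirectional curve fitting relative to DMSO as negative control/baseline.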

[15] = read-out: Plasminogen activator inhibitor-1 (PAI1), SERPINE1 (gene 5054); assay: BSK_hDFCGF_PAI1: BioMAP Diversity Plus: hDFCGF Assay for Plasminogen activator inhibitor-1 (PAI1) Biomarker Activity (AID 2283066); conditions: primary human foreskin fibroblasts; actives raise or lower the signal
Summary of the method: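 PAI-1 levels in human dermal foreskin fibroblasts were quantified by ELISA 24 h after dosing, with gain or loss analysed against DMSO. Overt cytotoxicity was checked by sulforhodamine B total-protein staining in parallel cultures.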

[16] = read-out: Intercellular Adhesion Molecule 1 (ICAM1), ICAM1 (gene 3383); assay: BSK_KF3CT_ICAM1: BioMAP Diversity Plus: KF3CT Assay for Intercellular Adhesion Molecule 1 (ICAM1) Biomarker Activity (AID 2283067); conditions: primary human keratinocytes with fibroblasts; actives raise or lower the signal
Summary of the method: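 Human keratinocyte–foreskin fibroblast co-culture was treated for 24 h. Cell-surface ICAM-1 was quantified by ELISA, fitted bidirectionally relative to DMSO. Cytotoxicity was checked in parallel cultures by SRB total-protein staining.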

[17] = read-out: Interferon-gamma inducible Protein 10 (IP10), CXCL10 (gene 3627); assay: BSK_KF3CT_IP10: BioMAP Diversity Plus: KF3CT Assay for Interferon-gamma inducible Protein 10 (IP10) Biomarker Activity (AID 2283068); conditions: primary human keratinocytes with fibroblasts; actives raise or lower the signal
Summary of the method: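 KF3CT co-culture (keratinocytes + foreskin fibroblasts), 24 h compound, IP-10 by ELISA; bidirectional fit vs DMSO baseline.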

[18] = read-out: Interleukin-1 alpha (IL1a), IL1A (gene 3552); assay: BSK_KF3CT_IL1a: BioMAP Diversity Plus: KF3CT Assay for Interleukin-1 alpha (IL1a) Biomarker Activity (AID 2283070); conditions: primary human keratinocytes with fibroblasts; actives raise or lower the signal
Summary of the method: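 Readout is IL-1a level by ELISA, compared bidirectionally with DMSO as baseline. Cells: human keratinocytes co-cultured with foreskin fibroblasts, harvested 24 h post-dose.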

[19] = read-out: TIMP metallopeptidase inhibitor 2 (TIMP2), TIMP2 (gene 7077); assay: BSK_KF3CT_TIMP2: BioMAP Diversity Plus: KF3CT Assay for TIMP metallopeptidase inhibitor 2 (TIMP2) Biomarker Activity (AID 2283071); conditions: primary human keratinocytes with fibroblasts; actives raise or lower the signal
Summary of the method: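 TIMP-2 measured by ELISA at 24 h in human keratinocyte/fibroblast primary co-cultures exposed to chemicals. Both increases and decreases were fitted against DMSO. Parallel cultures were stained with SRB for total protein as an overt-cytotoxicity check.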

[20] = BSK_KF3CT_SRB: Viability Assessment in the BioMAP Diversity Plus: KF3CT Assay (AID 2283069); conditions: primary human keratinocytes with fibroblasts;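 also: read 24 h after compound addition; fitted for both signal gain and loss against DMSO baseline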
Summary of the method: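 Overt cytotoxicity is assessed as total protein by sulforhodamine B staining in parallel human skin co-cultures at 24 h after dosing. DMSO serves as negative control and baseline.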

Measured: AC50

O=C1C=CC(=O)c2ccccc21
inactive: [6] | [7]
active: [1] 6750 nM | [2] 1550 nM | [3] 4990 nM | [4] 3840 nM | [5] 1270 nM | [8] 905 nM | [9] 1170 nM | [10] 1630 nM | [11] 2410 nM | [12] 1680 nM | [13] 1980 nM | [14] 1200 nM | [15] 1530 nM | [16] 2710 nM | [17] 2810 nM | [18] 2040 nM | [19] 1670 nM

C=CC(Cl)CCl (stereo unspecified)
active: [4] 921 nM | [8] 20400 nM | [18] 79.7 nM
not listed: [14] | [19]
inactive: all other assays above

Cc1ccccc1OP(=O)(Oc1ccccc1)Oc1ccccc1
active: [2] 19000 nM | [5] 2840 nM | [8] 20000 nM | [9] 10500 nM | [10] 29200 nM | [11] 14500 nM | [12] 20000 nM | [13] 27400 nM | [14] 5060 nM | [18] 20000 nM | [19] 14400 nM
inactive: [1] | [3] | [4] | [6] | [7] | [15] | [16] | [17]

O=C(Cc1ccccc1)OCCc1ccccc1
not listed: [14] | [19]
inactive: all other assays above

OCCN(CCO)CCO
not listed: [8] | [19]
inactive: all other assays above

O=[N+]([O-])c1cccc2ccccc12
active: [3] 20000 nM
not listed: [8]
inactive: all other assays above
